Active and inactive are the calls of the source. Rule for the calls: active = hit-call score of the fitted dose curve at least 0.9, where 1 is the maximum; inactive = score below 0.9.
Molecular target: Nuclear respiratory factor 1 (Homo sapiens) (UniProt Q16656)
Experiment: ATG_NRF1_CIS: Attagene CIS-FACTORIAL HepG2 Assay for human Nuclear Respiratory Factor 1 (NRF1) Orphan Gene (AID 2282987)
Conditions: HepG2 NRF1 cis-element reporter, Attagene multiplex; actives raise or lower the signal
Experimental: ATG_CIS is a cell-based, multiplexed-readout assay that uses HepG2, a human liver cell line, with measurements taken at 24 hours after chemical dosing in a 24-well plate.ATG_NRF1_CIS is one of 52 assay component(s) measured or calculated from the ATG_CIS assay. It is designed to make measurements of mRNA induction, a form of inducible reporter, as detected with fluorescence intensity signals by Reverse transcription polymerase chain reaction (RT-PCR) and Capillary electrophoresis technology.Data from the assay component ATG_NRF1_CIS was analyzed into 1 assay endpoint. This assay endpoint, ATG_NRF1_CIS, was analyzed with bidirectional fitting relative to DMSO as the negative control and baseline of activity. Using a type of inducible reporter, measures of mRNA for gain or loss-of-signal activity can be used to understand the reporter gene at the transcription factor-level as they relate to the gene NRF1. Furthermore, this assay endpoint can be referred to as a primary readout, because this assay has produced multiple assay endpoints where this one serves a reporter gene function. To generalize the intended target to other relatable targets, this assay endpoint is annotated to the dna binding intended target family, where the subfamily is nuclear respiratory factors.
Human liver HepG2 cells are transiently transfected with multiple reporter transcription units (MRTUs) in 6-well plates using FuGene 6 reagent (Roche; 3 ml FuGene/1 mg DNA). The MRTU constructs are regulated by a cis-regulating element (promoter). […] A major difference between the CIS and TRANS system is that in CIS activities of endogenous TFs are measured, whereas the TRANS assay evaluates changes in activities of exogenous, chimeric NR-Gal4 proteins. […] At the end of 24 hour incubation, total RNA was isolated using TriZol reagent (Invitrogen). The isolated RNA is then reverse-transcribed using oligo(dT) primer and Mo-MLV reverse transcriptase (Invitrogen) with DNAse I (Ambion) treatment for 30 min. The one-tenth of the produced cDNA was amplified by PCR using Taq DNA polymerase (Invitrogen) and two reporter sequence-specific primers. The PCR products were fluorescently labeled by primer extension with 6-arboxyfluorescein (6-FAM) 5'-labeled reporter sequence-specific primer (2 min at 95 C, 20 s at 68 C and 10 min at 72 C) and these products were digested with 5U of HpaI (New England Biolabs) for 2h at 37 C. The fragments were purified using Qiaquick PCR columns (Qiagen), analyzed on an ABI 3130xL genetic analyzer (Applied Biosystems) with peak positions identified by using a set of X-rhodamine (ROX)-labeled MapMarker1000 molecular weight standards (BioVentures). The raw capillary electrophoresis data was processed using Attagraph software (Attagene).

Sequence of Nuclear respiratory factor 1 (Homo sapiens) (Q16656 whole entry, looked up): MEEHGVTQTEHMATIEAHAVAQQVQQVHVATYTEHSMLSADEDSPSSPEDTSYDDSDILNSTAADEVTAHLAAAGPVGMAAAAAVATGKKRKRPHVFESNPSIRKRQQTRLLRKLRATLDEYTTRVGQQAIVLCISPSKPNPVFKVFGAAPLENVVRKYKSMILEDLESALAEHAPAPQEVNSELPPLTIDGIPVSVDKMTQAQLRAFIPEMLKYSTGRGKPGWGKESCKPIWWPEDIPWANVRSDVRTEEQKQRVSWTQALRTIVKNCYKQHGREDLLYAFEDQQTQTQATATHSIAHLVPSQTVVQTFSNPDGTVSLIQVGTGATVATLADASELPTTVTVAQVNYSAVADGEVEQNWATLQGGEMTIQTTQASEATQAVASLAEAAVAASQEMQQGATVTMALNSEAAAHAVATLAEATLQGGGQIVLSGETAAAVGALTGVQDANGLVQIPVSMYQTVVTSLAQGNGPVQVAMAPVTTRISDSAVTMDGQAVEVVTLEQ

Row | SMILES | outcome | AC50
1 | CCOc1cc(C(C)(C)C)ccc1C1COC(c2c(F)cccc2F)=N1 (stereo not given) | inactive | 
2 | CC(C)C1(C)N=C(c2ncccc2C(=O)O)NC1=O (stereo not given) | inactive | 
3 | CCCN(CC)CC1COC2(CCC(C(C)(C)C)CC2)O1 (stereo not given) | inactive | 
4 | Cc1cc(C)nc(Nc2ccccc2)n1 | inactive | 
5 | Nc1c(Cl)c(F)nc(OCC(=O)O)c1Cl | inactive | 
6 | CCN(CC)C(=O)C(C)Oc1cccc2ccccc12 (stereo not given) | inactive | 
7 | O=c1n(Cl)c(=O)n(Cl)c(=O)n1Cl | inactive | 
8 | CCCCOCN(C(=O)CCl)c1c(CC)cccc1CC | inactive | 
9 | COC(=O)NS(=O)(=O)c1ccc(N)cc1 | inactive | 
10 | CO/N=C(/C1=NOCCO1)c1ccccc1Oc1ncnc(Oc2ccccc2Cl)c1F |  | 5.54 µM (active)
11 | CCCC(=NOCC)C1=C(O)CC(CC(C)SCC)CC1=O (stereo not given) | inactive | 
12 | Nc1c(Cl)c(Cl)nc(C(=O)O)c1Cl | inactive | 
13 | CCOP(=S)(OCC)Oc1nc(Cl)n(C(C)C)n1 | inactive | 
14 | CC(C)Nc1nc(Cl)nc(NC(C)C)n1 | inactive | 
15 | CC1(C)C(C(=O)OC(C#N)c2cccc(Oc3ccccc3)c2)C1(C)C (stereo not given) | inactive | 
16 | COCc1cnc(C2=NC(C)(C(C)C)C(=O)N2)c(C(=O)O)c1 (stereo not given) | inactive | 
17 | Clc1nc(Cl)nc(Nc2ccccc2Cl)n1 | inactive | 
18 | O=C(Nc1ccccc1-c1ccc(Cl)cc1)c1cccnc1Cl | inactive | 
19 | C=C(C)CN(CC)c1c([N+](=O)[O-])cc(C(F)(F)F)cc1[N+](=O)[O-] | inactive | 
20 | O=P(O)(O)CCCl | inactive | 

Row | SMILES | outcome | AC50
21 | CC(C)N1C(=O)N(c2ccccc2)CSC1=NC(C)(C)C | inactive | 
22 | COC(=O)NC(=S)Nc1ccccc1NC(=S)NC(=O)OC | inactive | 
23 | COP(=S)(OC)SCn1nnc2ccccc2c1=O | inactive | 
24 | Clc1cccc(C(Cl)(Cl)Cl)n1 | inactive | 
25 | Nc1cnn(-c2ccccc2)c(=O)c1Cl | inactive | 
26 | Cc1ccc(N=CN(C)C=Nc2ccc(C)cc2C)c(C)c1 | inactive | 
27 | COc1cc(OC)nc(NC(=O)NS(=O)(=O)c2ncccc2OCC(F)(F)F)n1 | inactive | 
28 | CCOc1nc(C(Cl)(Cl)Cl)ns1 | inactive | 
29 | COP(=S)(OC)Oc1ccc([N+](=O)[O-])c(C)c1 | inactive | 
30 | CNC(=O)Oc1cccc2ccccc12 | inactive | 
31 | CN=C=S | inactive | 
32 | CCNC(=O)NC(=O)C(C#N)=NOC | inactive | 
33 | OC(c1ccc(Cl)cc1)(c1ccc(Cl)cc1)C(Cl)(Cl)Cl | inactive | 
34 | COP(=O)(OC)O/C(C)=C/C(=O)N(C)C | inactive | 
35 | CC1(C)C(C=C(Cl)Cl)C1C(=O)OC(C#N)c1cccc(Oc2ccccc2)c1 (stereo not given) | inactive | 
36 | CCNP(=S)(OC)O/C(C)=C/C(=O)OC(C)C (stereo not given) | inactive | 
37 | COCC(C)N(C(=O)CCl)c1c(C)csc1C (stereo not given) | inactive | 
38 | Cn1c(-c2ccccc2)cc(-c2ccccc2)[n+]1C | inactive | 
39 | N#Cc1c(Cl)cccc1Cl | inactive | 
40 | CCCCC(O)(Cn1cncn1)c1ccc(Cl)cc1Cl (stereo not given) | inactive | 

Reference: PubChem BioAssay (EPA / NIEHS)
